Source: PubChem BioAssay (NCI)
Compounds without any hit were thinned out: in the full panel of roughly 83,000, 20% have a hit.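 Interpretation: 100, growth as untreated; towards 0, rising growth inhibition; 0, no net growth; 0 to -100, cell death. Compounds scoring below 10 were considered active.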 Values without a mark were called inactive. The source made the active and inactive calls.

Experiments:
Test in all cases: NCI-60 one-dose screen, 48 h (100 = growth as untreated, 0 = no growth, -100 = all killed)
SK-MEL-2 melanoma = settings: 10 µM unless noted
EKVX NSCLC = settings: 10 µM unless noted
SN12C renal = settings: 10 µM unless noted
UO-31 renal = settings: 10 µM unless noted
TK-10 renal = settings: 10 µM unless noted
ACHN renal = settings: 10 µM unless noted
HL-60(TB) leukemia = settings: 10 µM unless noted
CCRF-CEM leukemia = settings: 10 µM unless noted
MOLT-4 leukemia = settings: 10 µM unless noted
SR leukemia = settings: 10 µM unless noted
RPMI-8226 leukemia = settings: 10 µM unless noted
OVCAR-8 ovarian = settings: 10 µM unless noted
OVCAR-5 ovarian = settings: 10 µM unless noted
OVCAR-4 ovarian = settings: 10 µM unless noted
SK-OV-3 ovarian = settings: 10 µM unless noted
IGROV1 ovarian = settings: 10 µM unless noted
OVCAR-3 ovarian = settings: 10 µM unless noted
HS 578T breast = settings: 10 µM unless noted
A498 renal = settings: 10 µM

Structure (SMILES) | growth (SK-MEL-2 melanoma) | growth (EKVX NSCLC) | growth (SN12C renal) | growth (UO-31 renal) | growth (TK-10 renal) | growth (ACHN renal) | growth (HL-60(TB) leukemia) | growth (CCRF-CEM leukemia) | growth (MOLT-4 leukemia) | growth (SR leukemia) | growth (RPMI-8226 leukemia) | growth (OVCAR-8 ovarian) | growth (OVCAR-5 ovarian) | growth (OVCAR-4 ovarian) | growth (SK-OV-3 ovarian) | growth (IGROV1 ovarian) | growth (OVCAR-3 ovarian) | growth (HS 578T breast) | growth (A498 renal)
O=C(Nc1ccc(O)cc1)C(Cl)(Cl)Cl | 99.4% | 98.6% | 95.4% | 93.4% | 106% | 104% | 98.5% | 106% | 104% | 96.6% | 112% | 97.1% | 102% | 105% | 98.2% | 100% | 124% | 112% | –
c1ccc(Nc2nc(-c3ccccc3)c[se]2)cc1 | 105% | 70.3% | 86.2% | 46.2% | 83.5% | 84% | – | 101% | 76.2% | 79.6% | 86.6% | 96.3% | 96.7% | 75.6% | 86.4% | 68.8% | 93.5% | 89.6% | 55.9%
Nc1nc([Se])c2ncn(C3OC(CO)C(O)C3O)c2n1 (centres undefined) | 104% | 62.9% | 94.7% | 84.9% | 59.6% | 84.3% | 41.7% | 16.3% | 7.08% (active) | – | 23.9% | 55.8% | – | 79.5% | 77.7% | – | 104% | 75.4% | 95.3%
COc1ccc(NC([Se])=NC23CC4CC(CC(C4)C2)C3)cc1 | -8.11% (active) | -14.3% (active) | 4.39% (active) | -27.3% (active) | -40.9% (active) | 0.201% (active) | -11.8% (active) | 5.94% (active) | 5.72% (active) | 5.11% (active) | -31.9% (active) | -0.307% (active) | -12.9% (active) | 6.53% (active) | -18.2% (active) | 3.84% (active) | -32.3% (active) | -5.52% (active) | –
COC(=O)CC[C@H](Cc1ccccc1)NC(=O)c1csc([C@@H](C[C@H](C(C)C)N(C)C(=O)[C@@H](NC(=O)[C@H]2CCCCN2C)C(C)C)OC(C)=O)n1 | 54.1% | 44.1% | 43.8% | 49.7% | 42.5% | 23.9% | – | 19.8% | 9.45% (active) | 13.9% | 37.3% | 28.1% | 76.2% | 52.3% | 35.4% | 15.3% | -3.19% (active) | 38.2% | 5.63% (active)
O=[N+]([O-])c1cc([N+](=O)[O-])c(Cl)cc1Cl | -43% (active) | -57.1% (active) | -89% (active) | -93.9% (active) | -92.9% (active) | -91.5% (active) | – | -36.3% (active) | -21% (active) | -31.3% (active) | -50.2% (active) | -26.8% (active) | -69.1% (active) | -99% (active) | 104% | – | -98% (active) | -27.6% (active) | 80.1%
COC(=O)C12CC(NC(=O)c3csc([C@@H](C[C@H](C(C)C)N(C)C(=O)[C@@H](NC(=O)[C@H]4CCCCN4C)C(C)C)OC(C)=O)n3)(C1)C2 | 28.5% | 44% | 24.5% | 44.4% | 56.5% | 22.9% | -38.9% (active) | 8.23% (active) | 14.3% | 15.2% | – | 24.8% | 46.8% | 50.4% | – | 19.3% | -17.5% (active) | 35.3% | -1.32% (active)
COC(=O)[C@@H](C)C[C@H](Cc1ccccc1)NC(=O)c1nc([C@@H](C[C@H](C(C)C)N(C)C(=O)[C@@H](NC(=O)[C@H]2CCCN2C)C(C)C)OC(C)=O)sc1C | 36.6% | 45.4% | 31% | 43.9% | 13.6% | 19.6% | -33.5% (active) | 10.3% | 15.3% | 5.28% (active) | 20.6% | – | 30.7% | 49.9% | 1.93% (active) | 27.4% | -9.82% (active) | 18.8% | –
CCCCCCCC[n+]1ccc2ccccc2c1 | 24.5% | 75.3% | 48.3% | 71% | 62.9% | 94.8% | – | 43.3% | 58% | 47.8% | – | 55.7% | 88.5% | 46.4% | – | 64.1% | 50.2% | 76.1% | 93.1%
CC1(C)N=C(N)N=C(N)N1c1ccc(CCCCc2ccc(Cl)c(S(=O)(=O)F)c2)c(Cl)c1 | 38.7% | 45.3% | 24.6% | 27.3% | 41.7% | 28.2% | -43.9% (active) | 3.5% (active) | -33.1% (active) | – | – | 5.53% (active) | 44.9% | 35.8% | 57.4% | – | 29.5% | – | 69.6%
Clc1ccc2nnnn2n1 | -12.1% (active) | 90% | 51.2% | 5.04% (active) | 37.5% | 43% | -25.8% (active) | 19.6% | 17.3% | – | 5.38% (active) | 74.1% | 67.1% | 37.8% | 92% | – | -3.95% (active) | 89.6% | –
COc1cccc2c1c(C(=O)c1ccco1)cn2Cc1ccc(F)cc1 | 73.8% | 172% | 72.4% | 77.1% | 143% | 107% | 162% | 177% | 307% | – | 182% | 108% | 122% | 114% | 122% | 8.63% (active) | 108% | 122% | 135%
CCOC(=O)[C@@H](C)C[C@H](Cc1ccccc1)NC(=O)c1csc([C@@H](C[C@H](C(C)C)N(C)C(=O)[C@H](CCC(C)C)NC(=O)[C@H]2CCCCN2C)OC(C)=O)n1 | 28.1% | 45.6% | 18.9% | 20.6% | -5.17% (active) | 9.24% (active) | -32.3% (active) | 9.03% (active) | 10.3% | 4.32% (active) | – | 18% | – | 48.2% | 2.1% (active) | 26.1% | -1.34% (active) | 5.53% (active) | -11.5% (active)
N#C[Se]CCN1C(=O)c2ccccc2C1=O | 43.7% | 33.8% | 64.4% | 15.9% | 15.3% | 63.2% | – | 21.1% | 17.4% | 27.7% | 59.5% | 30.3% | 41.4% | 67.4% | – | 26.1% | 39.2% | 21.9% | -12.5% (active)
C/C=C(\C)C(=O)O[C@@H]1C(O)[C@H]2OC(COC(=O)CCC(=O)CCCCCC[C@H](CCCCC)O[C@@H]3OC(C)[C@H](OC(C)=O)C(O)[C@H]3O2)[C@H]1OC(=O)/C=C/c1ccccc1 (some centres undefined) | -1.53% (active) | 24.1% | 17.2% | 15% | 11.7% | 12% | 17.8% | 24.2% | 37.7% | -7.08% (active) | 2.87% (active) | 24% | 49.2% | 18% | 12.1% | 27.3% | 15.4% | 28.7% | –
CCCCCSC1C2C(=O)C(Br)=CC13CCNc1c(O)c4c5c(c13)=[N+]2CCC=5C=N4 (centres undefined) | -54.8% (active) | -56.1% (active) | -61.9% (active) | -66.9% (active) | -52.4% (active) | -90.2% (active) | -40.8% (active) | -13.5% (active) | -45.5% (active) | -14.1% (active) | -17% (active) | -30.2% (active) | -55.2% (active) | -88.6% (active) | -2.42% (active) | -64.6% (active) | -79.5% (active) | 4.01% (active) | –
